In the supplement of paper PMC4466140:

Tests used:
Assay in all cases: SPOT peptide array binding signal intensity (averaged, normalized) (arbitrary units (background-subtracted, floor 0; scale differs between SH3 domains)); higher = stronger binding of the SH3 domain to the peptide
AgAbp1 = biological target: AgAbp1
In short: (§1)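 Four yeast species supplied the SH3 domains, which were expressed as GST fusions in E. coli BL21(DE3) and purified on glutathione Sepharose. Incubation with cellulose membranes carrying synthetic 15-mer peptides, cysteines exchanged for serines, ran overnight at 4°C at 10 μg/ml in TBS-based blocking buffer. Binding signal is reported as normalized, background-subtracted spot intensity averaged over replicates, in arbitrary units not shared between domains.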

AgBbc1 = biological target: AgBbc1
In short: as §1

AgBem1-D1 = biological target: AgBem1-D1
In short: as §1

AgBzz1-D1 = biological target: AgBzz1-D1
In short: as §1

AgBzz1-D2 = biological target: AgBzz1-D2
In short: as §1

AgCyk3 = biological target: AgCyk3
In short: as §1

AgFus1 = biological target: AgFus1
In short: as §1

AgHof1 = biological target: AgHof1
In short: as §1

AgHse1 = biological target: AgHse1
In short: as §1

AgLsb1 = biological target: AgLsb1
In short: as §1

AgLsb4 = biological target: AgLsb4
In short: as §1

AgMyo5 = biological target: AgMyo5
In short: as §1

AgNbp2 = biological target: AgNbp2
In short: as §1

AgRvs167 = biological target: AgRvs167
In short: as §1

AgSho1 = biological target: AgSho1
In short: as §1

AgSla1-D1-D2 = biological target: AgSla1-D1-D2
In short: as §1

AgSla1-D3 = biological target: AgSla1-D3
In short: as §1

CaAbp1-D1 = biological target: CaAbp1-D1
In short: as §1

CaAbp1-D2 = biological target: CaAbp1-D2
In short: as §1

CaBbc1 = biological target: CaBbc1
In short: as §1

CaBem1-D1 = biological target: CaBem1-D1
In short: as §1

CaBzz1-D1 = biological target: CaBzz1-D1
In short: as §1

CaBzz1-D2 = biological target: CaBzz1-D2
In short: as §1

CaCyk3 = biological target: CaCyk3
In short: as §1

CaFus1 = biological target: CaFus1
In short: as §1

CaHof1 = biological target: CaHof1
In short: as §1

CaHse1 = biological target: CaHse1
In short: as §1

CaLsb1 = biological target: CaLsb1
In short: as §1

CaLsb4 = biological target: CaLsb4
In short: as §1

CaMyo5 = biological target: CaMyo5
In short: as §1

CaNbp2 = biological target: CaNbp2
In short: as §1

CaRvs167 = biological target: CaRvs167
In short: as §1

CaRvs167-3 = biological target: CaRvs167-3
In short: as §1

CaSho1 = biological target: CaSho1
In short: as §1

CaSla1-D1-D2 = biological target: CaSla1-D1-D2
In short: as §1

CaSla1-D3 = biological target: CaSla1-D3
In short: as §1

ScAbp1 = biological target: ScAbp1
In short: as §1

ScBbc1 = biological target: ScBbc1
In short: as §1

ScBem1-D1 = biological target: ScBem1-D1
In short: as §1

ScBzz1-D1 = biological target: ScBzz1-D1
In short: as §1

ScBzz1-D2 = biological target: ScBzz1-D2
In short: as §1

ScCyk3 = biological target: ScCyk3
In short: as §1

ScFus1 = biological target: ScFus1
In short: as §1

ScHof1 = biological target: ScHof1
In short: as §1

ScHse1 = biological target: ScHse1
In short: as §1

ScLsb1 = biological target: ScLsb1
In short: as §1

ScLsb2 = biological target: ScLsb2
In short: as §1

ScLsb3 = biological target: ScLsb3
In short: as §1

ScLsb4 = biological target: ScLsb4
In short: as §1

ScMyo3 = biological target: ScMyo3
In short: as §1

ScMyo5 = biological target: ScMyo5
In short: as §1

ScNbp2 = biological target: ScNbp2
In short: as §1

ScPex13 = biological target: ScPex13
In short: as §1

ScRvs167 = biological target: ScRvs167
In short: as §1

ScSho1 = biological target: ScSho1
In short: as §1

ScSla1-D1-D2 = biological target: ScSla1-D1-D2
In short: as §1

ScSla1-D3 = biological target: ScSla1-D3
In short: as §1

SpAbp1-D1 = biological target: SpAbp1-D1
In short: as §1

SpBbc1 = biological target: SpBbc1
In short: as §1

SpBzz1-D1 = biological target: SpBzz1-D1
In short: as §1

SpBzz1-D2 = biological target: SpBzz1-D2
In short: as §1

SpCyk3 = biological target: SpCyk3
In short: as §1

SpHof1 = biological target: SpHof1
In short: as §1

SpHof1-2 = biological target: SpHof1-2
In short: as §1

SpHof1-3 = biological target: SpHof1-3
In short: as §1

SpHse1 = biological target: SpHse1
In short: as §1

SpLsb1 = biological target: SpLsb1
In short: as §1

SpLsb4 = biological target: SpLsb4
In short: as §1

SpMyo1 = biological target: SpMyo1
In short: as §1

SpNbp2 = biological target: SpNbp2
In short: as §1

SpPex13 = biological target: SpPex13
In short: as §1

SpRvs167 = biological target: SpRvs167
In short: as §1

SpSla1-D1-D2 = biological target: SpSla1-D1-D2
In short: as §1

SpSla1-D3 = biological target: SpSla1-D3
In short: as §1

QFDLKMPSKPIHNLK
SPOT peptide array binding signal intensity (AgAbp1): ≤ 0
SPOT peptide array binding signal intensity (AgBbc1): 0.5
SPOT peptide array binding signal intensity (AgBem1-D1): 103
SPOT peptide array binding signal intensity (AgBzz1-D1): 3.5
SPOT peptide array binding signal intensity (AgBzz1-D2): ≤ 0
SPOT peptide array binding signal intensity (AgCyk3): ≤ 0
SPOT peptide array binding signal intensity (AgFus1): 48.5
SPOT peptide array binding signal intensity (AgHof1): ≤ 0
SPOT peptide array binding signal intensity (AgHse1): 85.5
SPOT peptide array binding signal intensity (AgLsb1): ≤ 0
SPOT peptide array binding signal intensity (AgLsb4): 3.5
SPOT peptide array binding signal intensity (AgMyo5): ≤ 0
SPOT peptide array binding signal intensity (AgNbp2): 63.5
SPOT peptide array binding signal intensity (AgRvs167): 0.333
SPOT peptide array binding signal intensity (AgSho1): 57
SPOT peptide array binding signal intensity (AgSla1-D1-D2): ≤ 0
SPOT peptide array binding signal intensity (AgSla1-D3): ≤ 0
SPOT peptide array binding signal intensity (CaAbp1-D1): ≤ 0
SPOT peptide array binding signal intensity (CaAbp1-D2): ≤ 0
SPOT peptide array binding signal intensity (CaBbc1): 9.5
SPOT peptide array binding signal intensity (CaBem1-D1): 25
SPOT peptide array binding signal intensity (CaBzz1-D1): ≤ 0
SPOT peptide array binding signal intensity (CaBzz1-D2): 8
SPOT peptide array binding signal intensity (CaCyk3): 1.5
SPOT peptide array binding signal intensity (CaFus1): 446
SPOT peptide array binding signal intensity (CaHof1): ≤ 0
SPOT peptide array binding signal intensity (CaHse1): 49.8
SPOT peptide array binding signal intensity (CaLsb1): ≤ 0
SPOT peptide array binding signal intensity (CaLsb4): 142
SPOT peptide array binding signal intensity (CaMyo5): 8
SPOT peptide array binding signal intensity (CaNbp2): 202
SPOT peptide array binding signal intensity (CaRvs167): 1.67
SPOT peptide array binding signal intensity (CaRvs167-3): ≤ 0
SPOT peptide array binding signal intensity (CaSho1): 376
SPOT peptide array binding signal intensity (CaSla1-D1-D2): 68
SPOT peptide array binding signal intensity (CaSla1-D3): 77
SPOT peptide array binding signal intensity (ScAbp1): ≤ 0
SPOT peptide array binding signal intensity (ScBbc1): 0.25
SPOT peptide array binding signal intensity (ScBem1-D1): ≤ 0
SPOT peptide array binding signal intensity (ScBzz1-D1): ≤ 0
SPOT peptide array binding signal intensity (ScBzz1-D2): 3.5
SPOT peptide array binding signal intensity (ScCyk3): ≤ 0
SPOT peptide array binding signal intensity (ScFus1): 70
SPOT peptide array binding signal intensity (ScHof1): 0.5
SPOT peptide array binding signal intensity (ScHse1): 57
SPOT peptide array binding signal intensity (ScLsb1): 9
SPOT peptide array binding signal intensity (ScLsb2): 1
SPOT peptide array binding signal intensity (ScLsb3): 74
SPOT peptide array binding signal intensity (ScLsb4): 21
SPOT peptide array binding signal intensity (ScMyo3): ≤ 0
SPOT peptide array binding signal intensity (ScMyo5): ≤ 0
SPOT peptide array binding signal intensity (ScNbp2): 79.5
SPOT peptide array binding signal intensity (ScPex13): 23.8
SPOT peptide array binding signal intensity (ScRvs167): 2.83
SPOT peptide array binding signal intensity (ScSho1): 198
SPOT peptide array binding signal intensity (ScSla1-D1-D2): 59
SPOT peptide array binding signal intensity (ScSla1-D3): 150
SPOT peptide array binding signal intensity (SpAbp1-D1): 0.5
SPOT peptide array binding signal intensity (SpBbc1): 1.5
SPOT peptide array binding signal intensity (SpBzz1-D1): 104
SPOT peptide array binding signal intensity (SpBzz1-D2): ≤ 0
SPOT peptide array binding signal intensity (SpCyk3): ≤ 0
SPOT peptide array binding signal intensity (SpHof1): 9
SPOT peptide array binding signal intensity (SpHof1-2): 11.8
SPOT peptide array binding signal intensity (SpHof1-3): ≤ 0
SPOT peptide array binding signal intensity (SpHse1): 136
SPOT peptide array binding signal intensity (SpLsb1): ≤ 0
SPOT peptide array binding signal intensity (SpLsb4): 318
SPOT peptide array binding signal intensity (SpMyo1): ≤ 0
SPOT peptide array binding signal intensity (SpNbp2): 74.5
SPOT peptide array binding signal intensity (SpPex13): 1
SPOT peptide array binding signal intensity (SpRvs167): ≤ 0
SPOT peptide array binding signal intensity (SpSla1-D1-D2): 5
SPOT peptide array binding signal intensity (SpSla1-D3): 30
